Drawing on PubChem BioAssay, this text covers z-score and composite z-score for 13 molecules.

The nature of assay [1]: E. coli DRC41 culture turbidity changes, primary screen, E. coli filamentation inducer project, strain DRC41, OD650, 48 h (AID 1152).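 Note: E. coli MC1000 strain DRC41 lacking acrAB efflux pump and sulA.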 The following applies: E. coli DRC41 (acrAB sulA), higher = more signal, called active from +8 up or from −8 down.
Assay [2] can be described thus: small-molecule binders of probe aLefty1, primary screen, biochemical, small-molecule microarray, 635/667 nm fluorescence (AID 1153).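 Note: score merges spot fluorescence with signal-to-noise ratio from the scanned slide images.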 The settings on record: higher = more signal.
A short description of assay [3]: PSAC antagonists in infected red cells, primary screen, cell-based, P. falciparum Indochina, OD700, 1 h (AID 1154). The following applies: P. falciparum Indochina infected RBC osmotic lysis, higher = more signal, called active from +8 up or from −8 down.
Assay [4] in a line: PSAC antagonists in infected red cells, primary screen, cell-based, P. falciparum Indochina, OD700, 2 h (AID 1155).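 Note: lysis reports solute entry through the parasite surface anion channel PSAC; channel blockers reduce lysis of infected cells.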 The settings on record: P. falciparum Indochina infected erythrocytes, osmotic lysis OD700; higher = more signal, called active from +8 up or from −8 down.
The nature of assay [5]: osmotic lysis modulators in infected erythrocytes, primary screen, PSAC antagonist project, cell-based, P. falciparum Indochina, OD700, 3 h (AID 1156). The settings on record: higher = more signal, called active from +8 up or from −8 down.
The nature of assay [6]: PSAC antagonists in infected red cells, primary screen, cell-based, P. falciparum Indochina, OD700, 18 h (AID 1157). The following applies: P. falciparum Indochina infected erythrocytes, osmotic lysis OD700, 18 h; higher = more signal, called active from +8 up or from −8 down.
Assay [7] is described as follows: modulators of S6 phosphorylation in cells, primary screen, cell-based, A549, cytoblot, luminescence, serum-stimulated (AID 1158).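 Note: serum-stimulated A549 lung adenocarcinoma cells; signal is phosphorylated S6 detected by cytoblot immunostaining with HRP secondary.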 The following applies: A549 phospho-S6 cytoblot, 5 h, higher = more signal.
For assay [8], the target named is NADPH oxidase 2 (Homo sapiens) (UniProt P04839). The experiment in a line: NOX2-dependent H2O2 signal modulators, primary screen, NOX inhibitor project, cell-based, HEK293-NOX2, PMA-stimulated, Amplex Red fluorescence (AID 1159). Note: test concentration not given here. The settings on record: 45 min, higher = more signal, called active from +8 up or from −8 down.
NADPH oxidase 2 (Homo sapiens), sequence (P04839 whole entry, looked up): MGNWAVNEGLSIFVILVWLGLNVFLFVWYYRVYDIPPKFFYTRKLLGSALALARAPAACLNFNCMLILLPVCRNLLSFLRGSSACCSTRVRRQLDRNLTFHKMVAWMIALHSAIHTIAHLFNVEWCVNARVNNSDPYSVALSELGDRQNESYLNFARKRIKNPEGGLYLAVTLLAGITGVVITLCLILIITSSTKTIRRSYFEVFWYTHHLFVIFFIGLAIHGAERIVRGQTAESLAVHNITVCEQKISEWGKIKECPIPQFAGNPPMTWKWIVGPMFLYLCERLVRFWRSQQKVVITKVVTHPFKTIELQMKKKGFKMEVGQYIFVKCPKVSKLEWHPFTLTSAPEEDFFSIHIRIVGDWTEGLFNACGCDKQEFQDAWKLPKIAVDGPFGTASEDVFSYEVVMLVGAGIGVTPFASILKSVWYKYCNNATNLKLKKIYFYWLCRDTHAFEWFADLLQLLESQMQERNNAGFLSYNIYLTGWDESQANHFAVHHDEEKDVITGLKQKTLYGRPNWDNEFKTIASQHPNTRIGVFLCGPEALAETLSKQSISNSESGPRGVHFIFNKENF
Assay [9] deals with NADPH oxidase 4 (Homo sapiens) (UniProt Q9NPH5). The experiment in a line: NOX4-dependent H2O2 signal modulators, primary screen, NOX inhibitor project, cell-based, HEK293-NOX4, tetracycline-induced, Amplex Red fluorescence (AID 1160). The following applies: 45 min, higher = more signal, called active from +8 up or from −8 down.
NADPH oxidase 4 (Homo sapiens), sequence (Q9NPH5 whole entry, looked up): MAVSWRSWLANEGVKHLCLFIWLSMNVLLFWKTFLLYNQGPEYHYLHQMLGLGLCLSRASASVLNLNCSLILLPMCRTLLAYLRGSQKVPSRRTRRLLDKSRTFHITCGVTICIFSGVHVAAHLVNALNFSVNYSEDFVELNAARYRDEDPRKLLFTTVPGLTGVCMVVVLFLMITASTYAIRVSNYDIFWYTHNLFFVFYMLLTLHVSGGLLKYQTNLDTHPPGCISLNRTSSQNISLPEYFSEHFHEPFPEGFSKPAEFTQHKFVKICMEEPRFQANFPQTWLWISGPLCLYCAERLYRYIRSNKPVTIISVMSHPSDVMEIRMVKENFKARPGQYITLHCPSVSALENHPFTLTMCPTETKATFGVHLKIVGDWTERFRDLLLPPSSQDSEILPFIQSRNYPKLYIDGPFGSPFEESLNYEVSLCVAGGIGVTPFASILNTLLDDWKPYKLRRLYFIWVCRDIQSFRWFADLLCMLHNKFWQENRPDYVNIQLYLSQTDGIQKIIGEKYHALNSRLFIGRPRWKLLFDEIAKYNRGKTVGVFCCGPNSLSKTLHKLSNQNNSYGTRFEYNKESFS
The target in assay [10] is NADPH oxidase 5 (Homo sapiens) (UniProt Q96PH1). The experiment in a line: NOX5-dependent H2O2 signal modulators, primary screen, NOX inhibitor project, cell-based, HEK293-NOX5, Amplex Red fluorescence (AID 1161). The following applies: HEK293-NOX5, ionomycin, 45 min, higher = more signal.
NADPH oxidase 5 (Homo sapiens), sequence (Q96PH1 whole entry, looked up): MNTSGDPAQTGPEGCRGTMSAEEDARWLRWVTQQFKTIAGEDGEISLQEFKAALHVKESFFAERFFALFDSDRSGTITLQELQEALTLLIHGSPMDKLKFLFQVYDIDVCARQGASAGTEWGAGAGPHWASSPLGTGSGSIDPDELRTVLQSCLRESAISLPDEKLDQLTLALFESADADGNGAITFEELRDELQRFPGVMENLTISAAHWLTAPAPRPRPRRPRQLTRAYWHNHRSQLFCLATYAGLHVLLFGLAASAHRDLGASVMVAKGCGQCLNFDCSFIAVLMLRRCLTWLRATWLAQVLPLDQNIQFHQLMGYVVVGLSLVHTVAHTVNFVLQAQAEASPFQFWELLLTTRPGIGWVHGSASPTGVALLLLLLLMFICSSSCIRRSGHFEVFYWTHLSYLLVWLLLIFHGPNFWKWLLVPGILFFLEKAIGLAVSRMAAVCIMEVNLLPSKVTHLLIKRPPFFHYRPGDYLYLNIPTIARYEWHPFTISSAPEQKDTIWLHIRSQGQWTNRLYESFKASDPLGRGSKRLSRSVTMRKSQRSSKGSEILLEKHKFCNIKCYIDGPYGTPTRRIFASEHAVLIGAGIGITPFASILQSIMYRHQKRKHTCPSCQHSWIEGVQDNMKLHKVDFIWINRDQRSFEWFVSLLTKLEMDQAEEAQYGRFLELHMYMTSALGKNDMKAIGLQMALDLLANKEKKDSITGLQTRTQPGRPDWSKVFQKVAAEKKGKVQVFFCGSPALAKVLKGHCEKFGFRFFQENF

Calls of active or inactive are those of the source.

Regarding `C[C@H]1ON(c2ccc(C(=O)OC(C)(C)C)cc2)[C@@H](c2ccc(O)cc2)[C@@H]1C(=O)N1C(=O)OC[C@@H]1c1ccccc1`, the z-score was -0.569 (inactive) in assay [1]; 3.71 (inactive) in assay [3]; 0.622 (inactive) in assay [4]; 0.166 (inactive) in assay [5]; 0.428 (inactive) in assay [6]; 0.433 in assay [7]. Also, the z-score was -0.414 (inactive) in assay [8], -0.254 (inactive) in [9] and 0.718 in assay [10]. In addition, in assay [2], the composite z-score is -0.0023.
As to `CC=CC(O)C1C=CC2C(=O)N(c3ccccc3)C(=O)C2N1Nc1ccccc1` (stereo not given), the z-score in [1] was 0.509 (inactive); in [3], 5.52 (inactive); in [4], 1.17 (inactive); in assay [5] it was 0.419 (inactive); in assay [6], 1.17 (inactive); in [7] it was -0.959. Further, the z-score in assay [8] was 0.209 (inactive); in assay [9], -4.28 (inactive); in assay [10] it was -2.42. The same molecule returned a composite z-score in [2] of 0.135.
With `O=C1c2ccccc2[C@](Cc2ccccc2I)(C(=O)NCCN2CCOCC2)[C@H](c2ccc(CO)cc2)N1Cc1ccccc1`, the z-score was -0.381 (inactive) in assay [1]; 4.18 (inactive) in assay [3]; 0.815 (inactive) in assay [4]; -0.188 (inactive) in [5]; 0.352 (inactive) in [6]; -0.0041 in assay [7]. Further, the z-score was 0.744 (inactive) in assay [8], 0.91 (inactive) in [9] and 0.665 in assay [10]. Moreover, the composite z-score in assay [2] is 0.641.
As to `NC(=O)NCC#Cc1ccc2c(c1)[C@]1(C(=O)N2)[C@H](c2ccc(O)cc2)N2[C@H](c3ccccc3)[C@H](c3ccccc3)OC(=O)[C@H]2[C@@H]1C(=O)Nc1nc2ccccc2s1`, the z-score was 0.589 (inactive) in [1]; 3.28 (inactive) in [3]; 2.86 (inactive) in [4]; 0.904 (inactive) in [5]; 2.09 (inactive) in assay [6]; 0.0298 in [7]. Also, the z-score in assay [8] was 0.0666 (inactive); in assay [9] it was -1.01 (inactive); in assay [10] it was 0.17. The molecule further had a composite z-score in [2] of 0.127.
On to `CC(C)CNC(=O)[C@@]1(c2ccc([N+](=O)[O-])cc2)CC(=O)N(C2CCCCC2)[C@@H]1c1ccc(CO)cc1I`, for which the z-score in assay [1] was -0.826 (inactive); in [3], 10.8 (active); in [4], 2.15 (inactive); in [5] it was 3.67 (inactive); in assay [6], 0.794 (inactive); in assay [7], -0.183. In addition, the z-score in assay [8] is 0.685 (inactive); in [9], 0.486 (inactive); in assay [10] it was 1.74. The composite z-score in [2] stood at 0.213.
As for `Cc1ccc(F)cc1S(=O)(=O)N[C@@H]1CCN(Cc2ccc(OC(C)C)cc2)C1`, the z-score in assay [1] is -19.2 (active); in assay [3], 2.14 (inactive); in [4], 0.45 (inactive); in assay [5] it was -0.11 (inactive); in assay [6], 0.673 (inactive); in assay [7], -0.157. In addition, the z-score is -0.681 (inactive) in assay [8], -0.987 (inactive) in [9] and -1.62 in assay [10]. The molecule further gave a composite z-score in assay [2] of -0.186.
Turning to `COCCOC(=O)N1C(=O)[C@@]2(c3cc(C#CC4=CCCCC4)ccc31)[C@H](c1ccc(O)cc1)N1[C@H](c3ccccc3)[C@H](c3ccccc3)OC(=O)[C@H]1[C@@H]2C(=O)Nc1nc2ccccc2s1`, the z-score in assay [1] is -0.567 (inactive); in [3], 2.09 (inactive); in [4] it was 1.76 (inactive); in [5] it was 0.599 (inactive); in [6] it was 1.81 (inactive); in assay [7], -0.507. For the same molecule, the z-score in assay [8] is 1.55 (inactive); in [9] it was -0.0515 (inactive); in assay [10] it was 0.897. In addition, the composite z-score in [2] worked out at 0.571.
With `C=C(COC)/C(=C/C[C@@H](OC(=O)c1ccncc1)c1ccc(OCCO)cc1)c1cnc2ccccc2c1`, the z-score is 0.634 (inactive) in [1]; 23.1 (active) in [3]; 5.56 (inactive) in assay [4]; 1.59 (inactive) in [5]; 1.19 (inactive) in [6]; -0.0567 in assay [7]. In addition, the results for the z-score in assay [8], in assay [9] and in assay [10] were -1.17 (inactive), -0.596 (inactive) and -1.84, respectively. Further, in assay [2], the composite z-score amounted to 0.497.
Consider `COc1ccccc1CN1C(=O)c2ccccc2[C@](Cc2ccccc2I)(C(=O)NC(C)C)[C@@H]1c1ccc(CO)cc1`, for which the z-score was 0.646 (inactive) in assay [1]; 4.1 (inactive) in assay [3]; 0.644 (inactive) in assay [4]; 0.632 (inactive) in assay [5]; 0.621 (inactive) in assay [6]; 0.0569 in assay [7]. Moreover, the z-score in [8] was -2.12 (inactive); in [9] it was 0.143 (inactive); in assay [10] it was -2.1. The molecule also showed a composite z-score in assay [2] of 0.0494.
For the molecule `Cc1ccc(S[C@]2(C(=O)O)CC(=O)N(Cc3ccccc3Cl)[C@@H]2c2ccc(CO)cc2)cc1`, the z-score in assay [1] was 0.33 (inactive); in assay [3], 2.67 (inactive); in [4], -0.185 (inactive); in assay [5] it was 0.825 (inactive); in assay [6], 0.55 (inactive); in assay [7], 0.227. Moreover, the z-score in assay [8] was 0.646 (inactive); in assay [9], -1.5 (inactive); in [10] it was 0.432. Moreover, the composite z-score in [2] was -0.112.
Consider `CC[C@@H]1[C@H]2C3C(=O)N(CC)C(=O)C3CC(=O)[C@H]2[C@H](c2ccc(C)cc2)N1S(=O)(=O)c1ccc(C)cc1` (stereo not given in full), for which the z-score is -0.272 (inactive) in assay [1]; 2.27 (inactive) in [3]; 1.99 (inactive) in [4]; 0.925 (inactive) in assay [5]; 1.3 (inactive) in assay [6]; -0.12 in assay [7]. Further, the z-score was 0.5 (inactive) in assay [8], 0.458 (inactive) in assay [9] and 0.0674 in assay [10]. The same molecule yielded a composite z-score in assay [2] of 0.0026.
For `C=CC[C@H](OC(=O)Nc1ccc(OC)cc1)c1ccc(O)c2ccccc12`, the z-score in [1] was -0.326 (inactive); in [3], 5.07 (inactive); in assay [4] it was 0.919 (inactive); in [5], -0.0585 (inactive); in assay [6] it was 0.328 (inactive); in assay [7] it was -0.93. For the same molecule, the z-score is -6.04 (inactive) in [8], -1.58 (inactive) in assay [9] and -0.343 in [10]. The molecule further gave a composite z-score in [2] of 0.122.
In the case of `COc1c(C)cc(-c2cc3c(c(Cc4ccccc4)n2)[Si](C(C)C)(C(C)C)OC3)cc1C`, the z-score in assay [1] is -1.01 (inactive); in assay [3], 0.613 (inactive); in assay [4] it was -0.172 (inactive); in assay [5], 0.249 (inactive); in assay [6] it was 0.189 (inactive); in [7], -0.671. Further, the z-score in assay [8] was -0.233 (inactive); in [9] it was 0.243 (inactive); in assay [10] it was 0.152. The molecule also yielded a composite z-score in assay [2] of 0.0004.
